# MARV entry inh = blocks Marburg virus binding to or entry into cells. Potency, µM (highest dose often 37.8 µM), without a hit: at the top dose activity change, negative = inhibition, usual class: inhibitors. Marburg virus pseudotyped entry inhibition, cell reporter. actives 1.8% (n = 300,000). AID 540276; calls by dose curve; tested in HEK293 cells; note: potency is the fitted concentration of half-maximal effect
# VACV mCherry inh = inhibitors of vaccinia virus infection (mCherry reporter signal). Potency, µM (top dose mostly 36.5 µM), inactives show at the highest dose activity change, negative = inhibition, most hits filed as inhibitors. AID 720579. Vaccinia virus mCherry reporter infection, fluorescence. actives 0.63% (n = 310,000); calls by dose curve; tested in A549 cells; note: potency is the fitted concentration of half-maximal effect; nearly all actives have a fitted effect of over 35% in size
# Lassa entry inh = blocks Lassa virus binding to or entry into cells; Potency, µM (series often up to 37.9 µM), inactives show at the top dose activity change, negative = inhibition, usual class: inhibitors; Lassa virus pseudotype entry inhibition, cell reporter; actives 1.2% (n = 300,000); AID 540256; calls by dose curve; tested in HEK293 cells; note: potency is the fitted concentration of half-maximal effect; nearly all actives have a fitted effect of over 50% in size
# HCMV antiviral = inhibitors of human cytomegalovirus; actives 4.5% (n = 410,000); HFF cells, HCMV-luciferase reporter, 72 h; active compounds read low; activity change, negative = inhibition, % at 57.5 µM; in the data active = activity change below about -60%; inconclusive = no clear call, values can overlap the other calls; inactive = above about -39%
#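 Luciferase read-out from HCMV-luciferase-infected HFFs (MOI 1 PFU/cell) 72 h post infection at 37C; compounds added after 16 h cell attachment; activity normalized between buffer-only basal and Salinomycin (10uM) inhibitor controls.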
# VACV Venus inh = vaccinia inhibition (Venus reporter); actives 0.46% (n = 330,000); Potency, µM (doses to about 36.5 µM), inactives show top-dose activity change, negative = inhibition, hits mostly inhibitors; Vaccinia virus Venus reporter expression, fluorescence; calls by dose curve; tested in A549 cells; note: potency is the fitted concentration of half-maximal effect; nearly all actives have a fitted effect of over 30% in size
# FMDV antiviral = blocks foot and mouth disease virus; actives 1.2% (n = 410,000); Potency, µM (titrated, usually from 57.9 µM), without a hit: top-dose activity change, negative = inhibition, usual class: inhibitors; FMDV antiviral cell-based qHTS; calls by dose curve; tested in HEK293T cells; note: read-out not given here; potency is the fitted concentration of half-maximal effect; nearly all actives have a fitted effect of over 45% in size
# Starred values were filed as active, the others as inactive; i = inactive; ? = inconclusive; / = not tested or not shown; [ ] = remark or other dose. Most compounds without a hit are left out; they make up all but 6.5% or so of the library. % is set by controls: 0 for no effect and ±100 for the full control effect.
SMILES,MARV entry inh,VACV mCherry inh,Lassa entry inh,HCMV antiviral,VACV Venus inh,FMDV antiviral
CCOC(=O)N1CCN(Cc2nc(N)nc(Nc3ccc(OC)cc3)n2)CC1,2%,-20%,8%,2,-14%,12%
CCc1cccc(NC(=O)c2sc3nc[nH]c(=O)c3c2C)c1,/,-26%,-5%[46.1 µM],31,-15%,7%
Cc1nc2sc(C(N)=O)c(N)c2c(-c2ccc(Br)cc2)c1C(=O)Nc1ccc(Cl)cc1,?,-13%,?,-78*,-15%,?
COc1cc(C2NC(=O)C(C#N)=C(S)N2c2ccc(C)cc2)ccc1OC(C)C (centres undefined),4%,-14%,3%,9,-16%,9%
CCC(=O)N1CCN(c2ccccc2NC(=O)Cc2ccccc2)CC1,-3%,/,3%,-19,-1%,7%
Cc1ccc(-c2nnc(SCC(=O)NCc3ccccc3)o2)cc1,/,-13%,0%[46.1 µM],-1,1%,10%
COc1cccc(/C=N/NC(=O)c2cc(-c3cccn3C)n[nH]2)c1O,8.9µM*,4µM*,2.2µM*,?,?,3%
CC(=O)Nc1ccc(Nc2cc(C)nc3c(-c4ccccc4)cnn23)cc1,?,?,?,-92*,?,?
Cc1nc(-c2cccc(NC(=O)c3ccco3)c2)cs1,?,-19%,8%[46.1 µM],-87*,-3%,5%
CC(C)N1CCN(Cc2cccc([N+](=O)[O-])c2)CC1,6%[46.1 µM],i,?,-40,-3%,19%
COc1cc2nc(N(C)C)c(CNCc3nonc3C)cc2c(OC)c1OC,/,-5%,/,/,7%,-3%
CCOC(=O)c1c(NC(=O)CSc2nnc(Cc3ccccc3)o2)sc(C(C)=O)c1C,-22%,/,-28%,14,/,?
COc1ccc(C(c2c(C)[nH]n(-c3ccccc3)c2=O)c2c(C)[nH]n(-c3ccccc3)c2=O)cc1OC,-1%,i,13%,-11,-10%,-13%
O=[N+]([O-])c1cccc(NNS(=O)(=O)c2ccccc2F)c1,8.9µM*,?,?,-8,-20%,0%
Cc1ccc(NC(=O)c2cccc(OCc3c(C)noc3C)c2)cc1S(=O)(=O)Nc1ccccc1Cl,-18%,-19%,?,-66*,-29%,32%
CN1CCN(c2nc(-c3ccncc3)nc3ccccc23)CC1,7.9µM*,-5%,-5%,-21,-29%,-15%
Cc1ccc(Cl)cc1N1CCN(C(=O)CSc2nnc3n2C(C)(C)Cc2ccccc2-3)CC1,12µM*,/,?,-38,/,13µM*
O=C(c1cc(N2C(=O)C3C4CCC(C4)C3C2=O)ccc1Cl)N1CCN(c2ccc(F)cc2)CC1 (centres undefined),?,-4%,5%,21,-22%,32µM*
Cc1nc(SCC(=O)Nc2nc3ccccc3s2)c(C#N)c(C)c1C,?,/,?,-94*,/,0.1µM*
O=C(CCCN1C(=O)C(c2ccccc2)Oc2cccnc21)Nc1ccc(Br)cc1F (centres undefined),/,-6%,-20%[46.1 µM],-105*,0%,-20%
COc1ccccc1S(=O)(=O)N(C)C[C@H]1OCc2cnnn2CCCC(=O)N([C@@H](C)CO)C[C@H]1C,/,i,/,2,-7%,-23%
Cc1cc(C)c2c(c1)-c1c(ssc1=S)C(C)(C)N2C(=O)CN1C(=O)c2ccccc2C1=O,4µM*,i,-7%,10,-10%,0%
CN(C)CCC1(C2=CCCC2)CC/C(=C/c2ccc(Cl)cc2)C1=O (centres undefined),?,?,13µM*,-86*,11µM*,-22%
Cc1ccc(-c2noc(-c3ccc(N4CCN(C)CC4)c([N+](=O)[O-])c3)n2)cc1,9%[46.1 µM],-12%,23%[46.1 µM],?,-6%,20%
Cc1c(-c2ccccc2)c(-c2ccc(OCCN(C)C)cc2)n2ccccc12,?,i,?,-74*,-1%,-2%
SMILES,MARV entry inh,VACV mCherry inh,Lassa entry inh,HCMV antiviral,VACV Venus inh,FMDV antiviral
CCN=C(NC#N)SCc1c(F)cccc1Cl,0%,2%,1%,28,12%,-17%
CN1C(=O)C(n2cccc2)c2ccccc21 (centres undefined),/,/,/,0,/,/
COC(=O)c1c(C(=O)OC)c2c3ccccc3cc(C3CC3)n2c1C(=O)OC,12%[14.2 µM],/,/,/,/,/
N#Cc1ccccc1NC(=O)CSc1n[nH]c(-c2ccco2)n1,3%[46.1 µM],-15%,22%[46.1 µM],-2,0%,0%
O=C(NCCSc1ccccc1)c1ccc(Br)cc1,?,-13%,13µM*,5,-14%,-11%
CCOC(=O)C1CCN(c2c(NCc3ccc(C(=O)NCCOC)cc3)c(=O)c2=O)CC1,?,/,-3%,?,-17%,-13%
COc1ccc(CN2C(=O)C(n3ccc4ccccc43)c3cc(OC(F)(F)F)ccc32)cc1 (centres undefined),/,/,/,-91*,/,/
COc1ccc(NC(=O)CN(C)Cc2c(F)cccc2Cl)cc1S(=O)(=O)N1CCCCC1,?,i,-17%,14,-10%,-13%
COC(=O)c1cccc(Nc2ncnc3ccc(C)cc23)c1,?,-24%,14%,-15,-17%,/
Cc1ccc(OCCSc2nc3ccc(NC(=O)c4ccco4)cc3s2)cc1,12%[46.1 µM],0%,-11%[46.1 µM],-24,-14%,2%
CCN(CC)C(=O)c1ccc2sc([C@H]3C[C@H](O)[C@@H](CO)O3)nc2c1,/,14%,/,-10,-3%,15%
Cc1ccc(S(=O)(=O)NCCSc2nnnn2-c2cc(C)ccc2C)cc1,?,-21%,8.9µM*,2,?,-11%
CN(N=O)C(=O)N[C@@H]1[C@@H](O)[C@H](O)[C@@H](CO)O[C@@H]1O,/,/,/,-10,/,/
O=C1NC(=O)N(c2ccc3c(c2)OCO3)C(=O)/C1=C/c1cccs1,?,i,?,99,20%,28µM*
Cc1nn(-c2ccc(F)cc2)c(Cl)c1/C=C/C(=O)OCC(=O)Nc1c(F)c(F)c(F)c(F)c1F,0%[46.1 µM],0%,-7%,-71*,-1%,-17%
CC(C)=CC1C(C(=O)OC(C#N)c2cccc(Oc3ccccc3)c2)C1(C)C (centres undefined),/,/,/,11,/,/
CC(=O)c1cccc(NC(=O)c2ccc(-c3ccccc3[N+](=O)[O-])o2)c1,4.6µM*,-25%,?,82,-17%,-60%
C[n+]1c(-c2ccccc2)cc2c(=Cc3ccc([N+](=O)[O-])cc3)c3ccccc3n21,?,i,10µM*,-101*,233%,?
COc1cc(S(=O)(=O)N2CCOCC2)ccc1NC(=O)COC(=O)c1cc(OC)c(OC)c(OC)c1,-25%,i,-13%,6,-10%,2%
CCN1CCN(CCNC(=O)c2ccc(/C=C3/Sc4ccccc4N(Cc4cccc(Cl)c4)C3=O)cc2)CC1,?,-22%,?,-103*,?,-27%

# Assay outcomes (PubChem)
